In PubChem BioAssay (NCI) one finds growth data, which are given here for 27 molecules.

Where “and” joins values, the source holds several entries; their conditions need not be identical. Equal entries are not always repeated. About 83,000 compounds went through this panel and 20% of them were active in at least one assay; those are over-represented in the sample as a whole.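 Interpretation: 100, growth as untreated; towards 0, rising growth inhibition; 0, no net growth; 0 to -100, cell death. Compounds scoring below 10 were considered active.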 Calls of active or inactive are those of the source.

One experiment deals with MALME-3M melanoma. The experiment is described as follows: NCI-60 one-dose screen, 48 h (100 = growth as untreated, 0 = no growth, -100 = all killed). The note with it: 10 µM.
Take `Cc1cc(C(C)(C)c2ccc(O)c(C)c2)ccc1O`: the growth was 88.4% (inactive).
Consider `O=[P+](O)c1ccccc1`, for which the growth was 119% (inactive).
The same measure, in the same setting: the same measure for `O=C(CCl)Nc1ccc(Cl)cc1`: 28% (inactive); for `Cc1ccc(C(=O)C2C(c3ccccc3)N2C2CCCCC2)cc1` (configuration not stated): 98.1% (inactive) and 97.9% (inactive); for `COc1ccccc1[As]=[As]c1ccccc1OC` (configuration not stated): -72.8% (active).
Turning to `COc1cc2c(cc1OC)C13CCN4CC5=CCOC6CC(=O)N2C1C6C5CC43` (configuration not stated), the growth is 126% (inactive) and 103% (inactive).
For the molecule `Cn1c(O)c(N=O)c(=O)n(C)c1=O`, the growth was 99.1% (inactive) and 107% (inactive).
Regarding `N#CCc1ccccc1`, the growth is 111% (inactive).
`COc1cc([C@@H]2c3cc4c(c(O)c3C[C@H]3COC(=O)[C@@H]32)OCO4)cc(OC)c1OC`: the growth is 40.4% (inactive).
`CC[C@@H](C)[C@@H]1NC(=O)C(NC(=O)C(CC(C)C)N(C)C(=O)C2CCCN2C(=O)C(C)O)C(C)OC(=O)C(Cc2ccc(OC)cc2)N(C)C(=O)C2CCCN2C(=O)C(CC(C)C)NC(=O)C(C)C(=O)C(C(C)C)OC(=O)C[C@H]1O` (some centres not stated): the growth was -87.2% (active).
Still for that read-out and setting: the same measure for `CC[C@@]1(O)C[C@H](OC2CC(N(C)C)C(O)C(C)O2)c2c(cc3c(c2O)C(=O)c2c(O)ccc(O)c2C3=O)[C@H]1C(=O)OC` (some centres not stated): -87.4% (active).
The same measure, in the same setting: the same measure for `O=C(CBr)Nc1ccccc1`: 54.7% (inactive); for `S=C=NCCc1ccccc1`: 88.7% (inactive).

Another experiment concerns MDA-MB-231 breast. Described as above. Conditions: 10 µM.
Turning to `C=NCC#N`, the growth is 100% (inactive) and 112% (inactive).
On the same count and under the same terms, with `COC(=O)C1C(O)C(C)C(O)C(C)/C=C\C=C(C)C(=O)Nc2c(C)c(OC(C)=O)c3c(c2O)C(=O)C(C)=C2OCOC(=C23)C(C)=CC(C)(O)C(O)C(C)C1O` (configuration not stated) the figure was 88.6% (inactive).
The same measure, in the same setting: the same measure for `[Cl][Hg][c]1ccc(Cl)s1`: -47.2% (active); for `CC(C)c1cc([N+](=O)[O-])cc([N+](=O)[O-])c1O`: 99.7% (inactive); for `COS(=O)(=O)c1ccccc1`: 123% (inactive).
For `[O-][n+]1ccccc1S`, the growth is 58.7% (inactive).
On the same count and under the same terms, with `COC(C(=O)C(O)C(C)O)C1Cc2cc3cc(OC4CC(OC(C)=O)C(OC5CC(O)C(OC)C(C)O5)C(C)O4)cc(O)c3c(O)c2C(=O)C1OC1CC(OC2CC(OC3CC(C)(O)C(OC(=O)C(C)C)C(C)O3)C(O)C(C)O2)C(O)C(C)O1` (configuration not stated) the figure was -26.3% (active); with `C/C1=C\[C@H](C)C[C@H](C)OC(=O)C[C@H](c2ccc(O)cc2)NC(=O)[C@@H](Cc2c(Br)[nH]c3ccccc23)N(C)C(=O)[C@H](C)NC(=O)[C@@H](C)C1`, -33.2% (active); with `Oc1c(I)cc(I)cc1I`, 93.7% (inactive).
`COc1ccc2c(ccc3oc([N+](=O)[O-])cc32)c1`: the growth is -20.3% (active).
As for `CC(C)(C)OOC(=O)/C=C\C(=O)OOC(C)(C)C`, the growth was 97.5% (inactive).
`CC12OOC(c3ccccc31)c1c2ccc2ccccc12` (configuration not stated): the growth is 49.7% (inactive).
Regarding `COc1cc(/C=C/[N+](=O)[O-])cc(Br)c1OC`, the growth is 7.14% (active).
The same measure, in the same setting: the same measure for `COc1ccc(/C=C\[N+](=O)[O-])cc1OC`: 91.4% (inactive) and 68.9% (inactive); for `Cc1cc(C(C)(C)c2ccc(O)c(C)c2)ccc1O`: 80.5% (inactive); for `O=[P+](O)c1ccccc1`: 112% (inactive).
Still for that read-out and setting: with `O=C(CCl)Nc1ccc(Cl)cc1` the figure was 46.7% (inactive); with `Cc1ccc(C(=O)C2C(c3ccccc3)N2C2CCCCC2)cc1` (configuration not stated), 117% (inactive) and 112% (inactive); with `COc1ccccc1[As]=[As]c1ccccc1OC` (configuration not stated), -83.2% (active).
`COc1cc2c(cc1OC)C13CCN4CC5=CCOC6CC(=O)N2C1C6C5CC43` (configuration not stated): the growth is 111% (inactive) and 87.4% (inactive).
`Cn1c(O)c(N=O)c(=O)n(C)c1=O`: the growth is 107% (inactive) and 101% (inactive).
For `N#CCc1ccccc1`, the growth is 98.4% (inactive).
Regarding `COc1cc([C@@H]2c3cc4c(c(O)c3C[C@H]3COC(=O)[C@@H]32)OCO4)cc(OC)c1OC`, the growth was 21% (inactive).
On the same count and under the same terms, with `CC[C@@H](C)[C@@H]1NC(=O)C(NC(=O)C(CC(C)C)N(C)C(=O)C2CCCN2C(=O)C(C)O)C(C)OC(=O)C(Cc2ccc(OC)cc2)N(C)C(=O)C2CCCN2C(=O)C(CC(C)C)NC(=O)C(C)C(=O)C(C(C)C)OC(=O)C[C@H]1O` (some centres not stated) the figure was -55.6% (active).
Same read-out and setting: the same measure for `CC[C@@]1(O)C[C@H](OC2CC(N(C)C)C(O)C(C)O2)c2c(cc3c(c2O)C(=O)c2c(O)ccc(O)c2C3=O)[C@H]1C(=O)OC` (some centres not stated): -70.9% (active); for `O=C(CBr)Nc1ccccc1`: 95.3% (inactive); for `S=C=NCCc1ccccc1`: 38.4% (inactive).

The next experiment has as its system RXF 393 renal. Described as above. Conditions: 10 µM.
For `C=NCC#N`, the growth was 111% (inactive) and 101% (inactive).
Same read-out and setting: with `COC(=O)C1C(O)C(C)C(O)C(C)/C=C\C=C(C)C(=O)Nc2c(C)c(OC(C)=O)c3c(c2O)C(=O)C(C)=C2OCOC(=C23)C(C)=CC(C)(O)C(O)C(C)C1O` (configuration not stated) the figure was 98.6% (inactive); with `[Cl][Hg][c]1ccc(Cl)s1`, -90% (active); with `CC(C)c1cc([N+](=O)[O-])cc([N+](=O)[O-])c1O`, 102% (inactive).
On to `COS(=O)(=O)c1ccccc1`, for which the growth is 109% (inactive).
Still for that read-out and setting: with `[O-][n+]1ccccc1S` the figure was 46.9% (inactive).
On to `COC(C(=O)C(O)C(C)O)C1Cc2cc3cc(OC4CC(OC(C)=O)C(OC5CC(O)C(OC)C(C)O5)C(C)O4)cc(O)c3c(O)c2C(=O)C1OC1CC(OC2CC(OC3CC(C)(O)C(OC(=O)C(C)C)C(C)O3)C(O)C(C)O2)C(O)C(C)O1` (configuration not stated), for which the growth was -24.6% (active).
Turning to `C/C1=C\[C@H](C)C[C@H](C)OC(=O)C[C@H](c2ccc(O)cc2)NC(=O)[C@@H](Cc2c(Br)[nH]c3ccccc23)N(C)C(=O)[C@H](C)NC(=O)[C@@H](C)C1`, the growth was -49.2% (active).
The same measure, in the same setting: with `Oc1c(I)cc(I)cc1I` the figure was 108% (inactive).
Turning to `COc1ccc2c(ccc3oc([N+](=O)[O-])cc32)c1`, the growth is -64.3% (active).
`CC(C)(C)OOC(=O)/C=C\C(=O)OOC(C)(C)C`: the growth is 105% (inactive).
On the same count and under the same terms, the same measure for `CC12OOC(c3ccccc31)c1c2ccc2ccccc12` (configuration not stated): 67.3% (inactive).
On the same count and under the same terms, with `COc1cc(/C=C/[N+](=O)[O-])cc(Br)c1OC` the figure was -80.5% (active).
Still for that read-out and setting: with `COc1ccc(/C=C\[N+](=O)[O-])cc1OC` the figure was 4.99% (active) and -51.1% (active); with `Cc1cc(C(C)(C)c2ccc(O)c(C)c2)ccc1O`, 93.5% (inactive); with `O=[P+](O)c1ccccc1`, 115% (inactive).
Turning to `O=C(CCl)Nc1ccc(Cl)cc1`, the growth was 35.2% (inactive).
Take `Cc1ccc(C(=O)C2C(c3ccccc3)N2C2CCCCC2)cc1` (configuration not stated): the growth was 111% (inactive) and 96.8% (inactive).
Same read-out and setting: the same measure for `COc1ccccc1[As]=[As]c1ccccc1OC` (configuration not stated): -99.5% (active); for `COc1cc2c(cc1OC)C13CCN4CC5=CCOC6CC(=O)N2C1C6C5CC43` (configuration not stated): 127% (inactive).
For `Cn1c(O)c(N=O)c(=O)n(C)c1=O`, the growth was 107% (inactive) and 115% (inactive).
Same read-out and setting: with `N#CCc1ccccc1` the figure was 111% (inactive); with `COc1cc([C@@H]2c3cc4c(c(O)c3C[C@H]3COC(=O)[C@@H]32)OCO4)cc(OC)c1OC`, 14.3% (inactive).
The same measure, in the same setting: the same measure for `CC[C@@H](C)[C@@H]1NC(=O)C(NC(=O)C(CC(C)C)N(C)C(=O)C2CCCN2C(=O)C(C)O)C(C)OC(=O)C(Cc2ccc(OC)cc2)N(C)C(=O)C2CCCN2C(=O)C(CC(C)C)NC(=O)C(C)C(=O)C(C(C)C)OC(=O)C[C@H]1O` (some centres not stated): -66.2% (active).
Same read-out and setting: with `CC[C@@]1(O)C[C@H](OC2CC(N(C)C)C(O)C(C)O2)c2c(cc3c(c2O)C(=O)c2c(O)ccc(O)c2C3=O)[C@H]1C(=O)OC` (some centres not stated) the figure was -66.3% (active); with `O=C(CBr)Nc1ccccc1`, 107% (inactive); with `S=C=NCCc1ccccc1`, 31.5% (inactive).
